# Test results published in PMC7862700, “An all-to-all approach to the identification of sequence-specific readers for epigenetic DNA modifications on cytosine”.
# Key:
# Assay in all cases: DAPPL (digital affinity profiling via proximity ligation, sequencing); 10 mM Tris-HCl pH 7.5, 50 mM NaCl, 1 mM DTT, 4% glycerol, room temperature, 30 min; GST-TFs on glutathione beads, 16-mer random dsDNA library, 0.1% formaldehyde crosslink after washing; high values mean tight binding
# FLI1 = molecular target: T1, FLI1 (Homo sapiens, UniProt Q01543 1-452); conditions: protein: recombinant; tags: N-terminal GST; dsDNA, one strand shown
# T1 sequence: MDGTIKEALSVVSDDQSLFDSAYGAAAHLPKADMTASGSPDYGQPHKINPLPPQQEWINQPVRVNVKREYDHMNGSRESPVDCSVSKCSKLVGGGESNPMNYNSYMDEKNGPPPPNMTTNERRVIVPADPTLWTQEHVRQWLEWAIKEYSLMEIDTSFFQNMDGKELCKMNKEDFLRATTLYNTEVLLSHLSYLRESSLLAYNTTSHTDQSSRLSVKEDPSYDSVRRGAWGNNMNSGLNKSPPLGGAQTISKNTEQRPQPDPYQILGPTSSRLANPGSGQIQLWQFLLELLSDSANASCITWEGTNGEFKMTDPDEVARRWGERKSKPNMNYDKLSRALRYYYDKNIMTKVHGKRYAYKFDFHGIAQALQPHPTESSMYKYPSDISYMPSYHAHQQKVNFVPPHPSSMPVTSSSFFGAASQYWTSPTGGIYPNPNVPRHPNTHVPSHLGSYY
# Procedure, shortened: (§1)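 Each value of binding signal is a hexamer's read frequency for a factor divided by the same hexamer's frequency in the tag-only sample. Barcoded, bead-captured GST fusions of human transcription factors made in yeast were pooled with that sample and incubated with 200 nmole of a random double-stranded 16-mer DNA library in Tris/NaCl/DTT/glycerol buffer at room temperature for 30 min. Washing, 0.1% formaldehyde crosslinking, proximity ligation, PCR and Illumina NextSeq500 sequencing followed.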
# ELK1 = molecular target: T2, ELK1 (Homo sapiens, UniProt P19419 1-428); conditions: protein: recombinant; tags: N-terminal GST; dsDNA, one strand shown
# T2 sequence: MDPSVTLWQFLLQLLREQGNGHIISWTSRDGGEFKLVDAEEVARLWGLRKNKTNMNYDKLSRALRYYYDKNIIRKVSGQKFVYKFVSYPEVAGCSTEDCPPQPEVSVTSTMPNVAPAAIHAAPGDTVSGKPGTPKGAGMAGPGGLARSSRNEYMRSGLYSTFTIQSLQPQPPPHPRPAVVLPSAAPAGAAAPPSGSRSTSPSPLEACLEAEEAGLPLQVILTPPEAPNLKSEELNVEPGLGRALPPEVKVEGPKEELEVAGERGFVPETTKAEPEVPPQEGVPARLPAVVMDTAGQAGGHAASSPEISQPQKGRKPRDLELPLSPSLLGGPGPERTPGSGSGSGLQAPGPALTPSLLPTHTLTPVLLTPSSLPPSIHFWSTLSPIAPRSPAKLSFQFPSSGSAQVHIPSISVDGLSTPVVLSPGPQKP
# Procedure, shortened: as §1
# GABPA = molecular target: T3, GABPA (Homo sapiens, UniProt Q06546 1-454); conditions: protein: recombinant; tags: N-terminal GST; dsDNA, one strand shown
# T3 sequence: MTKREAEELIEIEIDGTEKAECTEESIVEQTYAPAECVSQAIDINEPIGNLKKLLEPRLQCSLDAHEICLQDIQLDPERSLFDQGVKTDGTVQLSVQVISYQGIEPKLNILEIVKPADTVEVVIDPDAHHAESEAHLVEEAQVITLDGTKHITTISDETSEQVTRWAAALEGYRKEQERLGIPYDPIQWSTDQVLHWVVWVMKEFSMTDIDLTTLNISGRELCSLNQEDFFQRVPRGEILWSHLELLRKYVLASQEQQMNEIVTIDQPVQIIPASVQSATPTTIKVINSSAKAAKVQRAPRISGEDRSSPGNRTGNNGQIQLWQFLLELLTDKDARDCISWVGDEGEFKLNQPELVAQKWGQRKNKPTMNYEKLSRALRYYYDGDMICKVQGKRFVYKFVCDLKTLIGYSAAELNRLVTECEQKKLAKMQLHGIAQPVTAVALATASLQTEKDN
# Procedure, shortened: as §1
# ERG = molecular target: T4, ERG (Homo sapiens, UniProt P11308 1-479); conditions: protein: recombinant; tags: N-terminal GST; dsDNA, one strand shown
# T4 sequence: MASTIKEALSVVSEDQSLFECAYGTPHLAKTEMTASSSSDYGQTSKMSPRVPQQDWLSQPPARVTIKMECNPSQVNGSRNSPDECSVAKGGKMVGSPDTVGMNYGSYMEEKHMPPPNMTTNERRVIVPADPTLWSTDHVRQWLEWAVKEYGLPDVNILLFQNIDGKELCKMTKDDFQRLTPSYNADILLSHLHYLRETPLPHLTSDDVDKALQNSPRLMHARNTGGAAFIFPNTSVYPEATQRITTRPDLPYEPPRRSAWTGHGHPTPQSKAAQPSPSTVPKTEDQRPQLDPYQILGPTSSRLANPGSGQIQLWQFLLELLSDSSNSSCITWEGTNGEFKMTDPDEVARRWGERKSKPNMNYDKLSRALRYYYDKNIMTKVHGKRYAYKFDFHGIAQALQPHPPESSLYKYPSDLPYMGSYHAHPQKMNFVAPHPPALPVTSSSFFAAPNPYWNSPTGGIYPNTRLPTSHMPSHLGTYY
# Procedure, shortened: as §1
# ELF1 = ELF1 (Homo sapiens, UniProt P32519 1-619); conditions: protein: recombinant; tags: N-terminal GST; dsDNA, one strand shown
# Sequence of ELF1 (P32519 whole entry): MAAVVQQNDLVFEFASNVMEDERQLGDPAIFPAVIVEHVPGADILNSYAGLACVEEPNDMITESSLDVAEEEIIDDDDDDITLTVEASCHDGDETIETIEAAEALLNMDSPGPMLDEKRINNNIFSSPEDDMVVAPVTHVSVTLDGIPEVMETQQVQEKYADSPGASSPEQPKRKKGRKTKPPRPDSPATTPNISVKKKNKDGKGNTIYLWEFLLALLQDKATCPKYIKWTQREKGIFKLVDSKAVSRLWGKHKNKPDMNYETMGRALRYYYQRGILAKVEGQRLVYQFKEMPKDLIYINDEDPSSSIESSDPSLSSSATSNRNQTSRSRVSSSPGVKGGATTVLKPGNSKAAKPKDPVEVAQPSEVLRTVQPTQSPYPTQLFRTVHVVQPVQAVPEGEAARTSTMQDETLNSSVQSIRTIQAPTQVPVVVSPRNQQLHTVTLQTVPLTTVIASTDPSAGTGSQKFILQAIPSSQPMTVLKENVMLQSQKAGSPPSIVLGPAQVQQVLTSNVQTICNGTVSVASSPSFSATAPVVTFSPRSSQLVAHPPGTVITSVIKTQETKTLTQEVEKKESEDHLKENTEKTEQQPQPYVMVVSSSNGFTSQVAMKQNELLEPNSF
# Procedure, shortened: as §1
# EHF = molecular target: T5, EHF (Homo sapiens, UniProt Q9NZC4 1-300); conditions: protein: recombinant; tags: N-terminal GST; dsDNA, one strand shown
# T5 sequence: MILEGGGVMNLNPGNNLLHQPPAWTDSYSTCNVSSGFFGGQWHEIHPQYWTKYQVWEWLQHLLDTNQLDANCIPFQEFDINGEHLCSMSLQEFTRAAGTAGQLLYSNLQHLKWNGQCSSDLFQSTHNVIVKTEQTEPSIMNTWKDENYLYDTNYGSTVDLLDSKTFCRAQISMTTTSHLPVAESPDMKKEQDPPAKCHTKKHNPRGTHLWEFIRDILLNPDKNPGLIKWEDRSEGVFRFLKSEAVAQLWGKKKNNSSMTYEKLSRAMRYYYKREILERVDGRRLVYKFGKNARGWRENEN
# Procedure, shortened: as §1
# SPI1 = SPI1 (Homo sapiens, UniProt P17947 1-270); conditions: protein: recombinant; tags: N-terminal GST; dsDNA, one strand shown
# Procedure, shortened: as §1
# SPIB = SPIB (Homo sapiens, UniProt Q01892 1-262); conditions: protein: recombinant; tags: N-terminal GST; dsDNA, one strand shown
# Sequence of SPIB (Q01892 whole entry): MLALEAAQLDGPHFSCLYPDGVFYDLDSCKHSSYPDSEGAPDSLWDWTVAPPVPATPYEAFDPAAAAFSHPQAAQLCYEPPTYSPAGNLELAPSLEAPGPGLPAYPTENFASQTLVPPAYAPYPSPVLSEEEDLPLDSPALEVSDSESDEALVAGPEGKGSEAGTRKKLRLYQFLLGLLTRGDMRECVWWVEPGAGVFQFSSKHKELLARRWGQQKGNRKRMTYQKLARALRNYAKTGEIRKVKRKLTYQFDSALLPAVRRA
# Procedure, shortened: as §1
# ELK3 = molecular target: T6, ELK3 (Homo sapiens, UniProt P41970 1-407); conditions: protein: recombinant; tags: N-terminal GST; dsDNA, one strand shown
# T6 sequence: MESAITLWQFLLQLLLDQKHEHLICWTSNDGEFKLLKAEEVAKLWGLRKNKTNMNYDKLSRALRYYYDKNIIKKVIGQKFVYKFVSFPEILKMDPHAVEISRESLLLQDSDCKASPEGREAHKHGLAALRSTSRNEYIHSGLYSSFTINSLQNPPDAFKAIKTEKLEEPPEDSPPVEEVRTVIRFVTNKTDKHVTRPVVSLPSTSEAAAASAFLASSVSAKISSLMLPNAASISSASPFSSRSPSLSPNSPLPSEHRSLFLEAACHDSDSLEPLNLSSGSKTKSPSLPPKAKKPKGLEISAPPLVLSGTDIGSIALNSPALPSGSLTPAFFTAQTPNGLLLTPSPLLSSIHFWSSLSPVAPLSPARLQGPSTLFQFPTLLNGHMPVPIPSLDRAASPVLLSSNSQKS
# Procedure, shortened: as §1
# FEV = molecular target: T7, FEV (Homo sapiens, UniProt Q99581 1-238); conditions: protein: recombinant; tags: N-terminal GST; dsDNA, one strand shown
# T7 sequence: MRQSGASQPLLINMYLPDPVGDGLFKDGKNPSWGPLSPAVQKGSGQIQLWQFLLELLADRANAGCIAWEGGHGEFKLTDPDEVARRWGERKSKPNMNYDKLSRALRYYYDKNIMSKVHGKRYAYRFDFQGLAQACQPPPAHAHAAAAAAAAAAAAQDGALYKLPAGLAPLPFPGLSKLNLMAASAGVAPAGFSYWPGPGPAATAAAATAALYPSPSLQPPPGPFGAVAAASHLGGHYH
# Procedure, shortened: as §1
# ETV5 = ETV5 (Homo sapiens, UniProt P41161 1-510); conditions: protein: recombinant; tags: N-terminal GST; dsDNA, one strand shown
# Sequence of ETV5 (P41161 whole entry): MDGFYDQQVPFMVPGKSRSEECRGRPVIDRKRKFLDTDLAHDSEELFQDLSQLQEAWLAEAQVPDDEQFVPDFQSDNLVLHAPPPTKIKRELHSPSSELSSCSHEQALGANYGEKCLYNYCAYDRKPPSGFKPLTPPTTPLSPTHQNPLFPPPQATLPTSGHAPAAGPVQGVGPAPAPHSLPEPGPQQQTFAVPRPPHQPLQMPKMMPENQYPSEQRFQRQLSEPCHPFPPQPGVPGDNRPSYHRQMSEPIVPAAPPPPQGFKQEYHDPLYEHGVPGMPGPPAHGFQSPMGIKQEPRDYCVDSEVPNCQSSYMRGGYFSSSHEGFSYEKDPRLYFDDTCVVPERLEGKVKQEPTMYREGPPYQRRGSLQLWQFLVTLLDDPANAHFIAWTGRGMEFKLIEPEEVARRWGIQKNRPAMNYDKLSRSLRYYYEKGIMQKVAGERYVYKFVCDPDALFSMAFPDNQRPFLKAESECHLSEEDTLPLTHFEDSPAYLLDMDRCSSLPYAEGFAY
# Procedure, shortened: as §1
# HSF1 = HSF1 (Homo sapiens, UniProt Q00613 1-529); conditions: protein: recombinant; tags: N-terminal GST; chain copies: 3; dsDNA, one strand shown
# Sequence of HSF1 (Q00613 whole entry): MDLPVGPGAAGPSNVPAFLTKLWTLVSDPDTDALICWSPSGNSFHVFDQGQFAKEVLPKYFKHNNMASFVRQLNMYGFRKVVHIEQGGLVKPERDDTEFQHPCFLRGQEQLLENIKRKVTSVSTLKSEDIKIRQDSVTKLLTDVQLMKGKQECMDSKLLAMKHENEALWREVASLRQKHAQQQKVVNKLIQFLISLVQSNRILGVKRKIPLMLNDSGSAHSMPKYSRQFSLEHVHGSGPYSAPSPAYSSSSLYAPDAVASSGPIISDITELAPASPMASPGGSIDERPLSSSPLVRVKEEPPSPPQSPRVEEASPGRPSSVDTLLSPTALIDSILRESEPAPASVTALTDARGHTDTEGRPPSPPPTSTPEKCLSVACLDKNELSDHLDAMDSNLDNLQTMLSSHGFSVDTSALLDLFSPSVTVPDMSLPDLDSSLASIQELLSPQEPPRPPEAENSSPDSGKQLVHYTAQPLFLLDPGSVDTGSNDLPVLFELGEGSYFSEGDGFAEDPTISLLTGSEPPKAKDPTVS
# Procedure, shortened: as §1
# SPIC = molecular target: T8, SPIC (Homo sapiens, UniProt Q8N5J4 1-248); conditions: protein: recombinant; tags: N-terminal GST; dsDNA, one strand shown
# T8 sequence: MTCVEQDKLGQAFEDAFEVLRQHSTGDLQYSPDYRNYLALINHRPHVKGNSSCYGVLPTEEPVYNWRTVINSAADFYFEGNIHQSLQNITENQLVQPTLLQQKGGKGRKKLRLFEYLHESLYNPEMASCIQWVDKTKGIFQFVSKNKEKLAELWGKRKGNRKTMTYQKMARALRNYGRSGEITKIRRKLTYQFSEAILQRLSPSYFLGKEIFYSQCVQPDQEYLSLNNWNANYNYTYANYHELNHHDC
# Procedure, shortened: as §1
# ELF4 = ELF4 (Homo sapiens, UniProt Q99607 1-663); conditions: protein: recombinant; tags: N-terminal GST; dsDNA, one strand shown
# Sequence of ELF4 (Q99607 whole entry): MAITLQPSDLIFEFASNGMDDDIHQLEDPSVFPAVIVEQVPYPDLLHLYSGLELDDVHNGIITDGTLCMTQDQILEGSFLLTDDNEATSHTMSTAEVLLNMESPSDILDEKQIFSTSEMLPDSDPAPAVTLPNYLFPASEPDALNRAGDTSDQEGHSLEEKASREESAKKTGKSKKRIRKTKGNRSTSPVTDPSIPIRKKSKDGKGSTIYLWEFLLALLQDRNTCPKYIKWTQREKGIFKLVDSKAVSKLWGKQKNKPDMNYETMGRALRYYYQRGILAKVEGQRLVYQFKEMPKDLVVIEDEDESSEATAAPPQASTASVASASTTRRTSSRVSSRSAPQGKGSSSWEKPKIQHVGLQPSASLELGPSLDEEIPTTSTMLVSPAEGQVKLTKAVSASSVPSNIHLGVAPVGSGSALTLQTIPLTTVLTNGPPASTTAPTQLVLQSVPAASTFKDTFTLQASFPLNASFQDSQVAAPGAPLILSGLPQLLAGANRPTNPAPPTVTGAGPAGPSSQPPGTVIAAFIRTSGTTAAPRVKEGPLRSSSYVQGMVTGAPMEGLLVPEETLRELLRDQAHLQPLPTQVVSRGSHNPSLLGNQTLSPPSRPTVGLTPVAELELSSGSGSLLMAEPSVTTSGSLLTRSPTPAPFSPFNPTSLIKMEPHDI
# Procedure, shortened: as §1
# ELK4 = molecular target: T9, ELK4 (Homo sapiens, UniProt P28324-2 1-405); conditions: protein: recombinant; tags: N-terminal GST; dsDNA, one strand shown
# T9 sequence: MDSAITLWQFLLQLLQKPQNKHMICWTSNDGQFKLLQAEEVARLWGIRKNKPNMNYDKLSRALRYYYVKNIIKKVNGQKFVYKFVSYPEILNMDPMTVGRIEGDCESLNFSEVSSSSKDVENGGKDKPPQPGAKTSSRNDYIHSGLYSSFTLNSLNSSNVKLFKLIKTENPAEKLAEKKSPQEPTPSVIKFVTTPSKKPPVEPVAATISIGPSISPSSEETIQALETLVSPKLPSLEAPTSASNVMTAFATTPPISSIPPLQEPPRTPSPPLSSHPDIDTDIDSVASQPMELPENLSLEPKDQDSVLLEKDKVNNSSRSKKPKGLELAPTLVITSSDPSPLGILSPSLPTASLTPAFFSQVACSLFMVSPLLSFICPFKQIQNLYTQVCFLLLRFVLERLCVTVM
# Procedure, shortened: as §1
# ETV2 = molecular target: T10, ETV2 (Homo sapiens, UniProt O00321 1-342); conditions: protein: recombinant; tags: N-terminal GST; dsDNA, one strand shown
# T10 sequence: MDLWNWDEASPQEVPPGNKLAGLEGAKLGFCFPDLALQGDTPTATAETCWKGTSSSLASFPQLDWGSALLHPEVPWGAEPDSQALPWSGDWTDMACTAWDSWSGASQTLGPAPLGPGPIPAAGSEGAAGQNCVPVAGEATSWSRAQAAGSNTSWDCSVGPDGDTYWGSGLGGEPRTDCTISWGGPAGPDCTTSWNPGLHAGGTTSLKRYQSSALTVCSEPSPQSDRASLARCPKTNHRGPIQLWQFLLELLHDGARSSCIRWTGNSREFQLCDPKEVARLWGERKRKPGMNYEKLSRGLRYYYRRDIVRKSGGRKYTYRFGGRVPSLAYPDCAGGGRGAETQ
# Procedure, shortened: as §1
# ELF3 = molecular target: T11, ELF3 (Homo sapiens, UniProt P78545 1-371); conditions: protein: recombinant; tags: N-terminal GST; dsDNA, one strand shown
# T11 sequence: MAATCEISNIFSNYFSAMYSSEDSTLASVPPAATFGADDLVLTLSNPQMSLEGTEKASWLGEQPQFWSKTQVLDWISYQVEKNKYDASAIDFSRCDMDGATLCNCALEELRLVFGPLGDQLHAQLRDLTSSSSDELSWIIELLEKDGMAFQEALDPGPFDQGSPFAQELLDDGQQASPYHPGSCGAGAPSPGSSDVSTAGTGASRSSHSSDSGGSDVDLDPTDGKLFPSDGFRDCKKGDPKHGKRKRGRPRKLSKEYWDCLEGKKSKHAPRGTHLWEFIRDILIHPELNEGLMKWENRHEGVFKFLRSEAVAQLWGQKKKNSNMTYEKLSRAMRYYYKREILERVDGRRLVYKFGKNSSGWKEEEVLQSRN
# Procedure, shortened: as §1
# ETV1 = ETV1 (Homo sapiens, UniProt P50549 1-477); conditions: protein: recombinant; tags: N-terminal GST; dsDNA, one strand shown
# Sequence of ETV1 (P50549 whole entry): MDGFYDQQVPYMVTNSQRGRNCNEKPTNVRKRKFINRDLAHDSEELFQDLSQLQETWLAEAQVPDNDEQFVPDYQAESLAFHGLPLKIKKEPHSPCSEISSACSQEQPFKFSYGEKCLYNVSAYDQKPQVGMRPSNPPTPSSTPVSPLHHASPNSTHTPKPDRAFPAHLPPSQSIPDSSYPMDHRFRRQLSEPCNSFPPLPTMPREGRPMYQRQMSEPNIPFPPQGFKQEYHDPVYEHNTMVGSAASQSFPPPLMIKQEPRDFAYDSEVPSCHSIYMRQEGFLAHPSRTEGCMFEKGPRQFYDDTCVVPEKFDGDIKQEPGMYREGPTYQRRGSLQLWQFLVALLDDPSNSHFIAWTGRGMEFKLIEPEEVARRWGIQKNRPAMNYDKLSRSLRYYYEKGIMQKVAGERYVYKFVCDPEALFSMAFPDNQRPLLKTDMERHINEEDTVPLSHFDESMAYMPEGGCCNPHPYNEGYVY
# Procedure, shortened: as §1
sequence,measurement,setting,value
ATGTGC,binding signal,FLI1,"1.05 fold enrichment (6-mer frequency, TF over GST control)"
same,binding signal,ELK1,"1.1 fold enrichment (6-mer frequency, TF over GST control)"
same,binding signal,GABPA,"1.1 fold enrichment (6-mer frequency, TF over GST control)"
same,binding signal,ERG,"1.14 fold enrichment (6-mer frequency, TF over GST control)"
same,binding signal,ELF1,"1.19 fold enrichment (6-mer frequency, TF over GST control)"
same,binding signal,EHF,"1.05 fold enrichment (6-mer frequency, TF over GST control)"
same,binding signal,SPI1,"1.06 fold enrichment (6-mer frequency, TF over GST control)"
same,binding signal,SPIB,"1.15 fold enrichment (6-mer frequency, TF over GST control)"
same,binding signal,ELK3,"1.09 fold enrichment (6-mer frequency, TF over GST control)"
same,binding signal,FEV,"1.16 fold enrichment (6-mer frequency, TF over GST control)"
same,binding signal,ETV5,"1.16 fold enrichment (6-mer frequency, TF over GST control)"
same,binding signal,HSF1,"1.02 fold enrichment (6-mer frequency, TF over GST control)"
same,binding signal,SPIC,"1.17 fold enrichment (6-mer frequency, TF over GST control)"
same,binding signal,ELF4,"1.17 fold enrichment (6-mer frequency, TF over GST control)"
same,binding signal,ELK4,"1.21 fold enrichment (6-mer frequency, TF over GST control)"
same,binding signal,ETV2,"1.11 fold enrichment (6-mer frequency, TF over GST control)"
same,binding signal,ELF3,"1.1 fold enrichment (6-mer frequency, TF over GST control)"
same,binding signal,ETV1,"1.05 fold enrichment (6-mer frequency, TF over GST control)"
